30 molecules from ChEMBL document CHEMBL4513216, “Probing the Open Global Health Chemical Diversity Library for Multistage-Active Starting Points for Next-Generation Antimalarials” (ACS Infect Dis, 2020) can be followed below.

Screen size: about 69,000 compounds; about 8,600 (12%) showed an effect of 50% or more. This is one part of a sample in which strong results are shown more often than they occur.

This test has as its system Plasmodium berghei. Briefly: Screen against P. berghei liver stage (PbLuc), transformed with Luciferase, at 10uM. It is filed as functional, HepG2. The note with it: tested at 10 uM.
With `COc1ccc(CNCc2ccnc(N3CCCC3)c2)c(OC)c1`, the INHIBITION was 41.45%.
For the molecule `CC(C)OCCCNC(=O)CS(=O)(=O)Cc1ccc(C(C)(C)C)cc1`, the INHIBITION was determined as -27.8%.
As to `COc1cccc([C@H]2CN(C(C)=O)[C@@H]3CCN(Cc4ccsc4)C[C@H]23)c1`, the INHIBITION was 63.4%.
The same measure for `CC(C)(C)C(=O)N1CCC2(COCc3cnc(N4CCOCC4)nc32)C1` (stereo not given): -18.2%; for `CC1CCN(c2nc3cn(-c4ccccc4)c(=O)c-3c[nH]2)CC1`: -21.5%.
For `c1nc(CN2CCC3(CC2)COCCN3CC2CC2)c[nH]1`, the INHIBITION is -2.17%.
For the molecule `Cc1ccccc1N1CCN(C(=O)CC(C)C)CC1`, the INHIBITION is on record as 56.5%.
Then `CC(C)c1nc(C2CCCN(C(=O)c3ccc4c(c3)COC4)C2)no1` (stereo not given), with 1.75%.
Regarding `O=C(CCO)N1CC[C@@H]2CN(C(=O)c3ccco3)CCO[C@@H]2C1`, the INHIBITION stood at 80%.
As for `CSCC(C)(O)CNC(=O)c1ccc(Br)cc1F` (stereo not given), the INHIBITION is given as -59.2%.
Turning to `NC(=O)CCSCc1cc(Br)cc2cccnc12`, the INHIBITION amounted to -57.1%.
Consider `CSCc1ccc(N2CCN(c3ccc(Cl)cn3)CC2)nc1`, for which the INHIBITION was 38.3%.
Then `CSCC(CCO)NC(=O)c1cccc(C)c1Cl` (stereo not given), with 54.1%.
Regarding `CCOC(=O)CNC(=O)NCc1cccn1Cc1ccccc1`, the INHIBITION turned out to be 40.8%.
Turning to `Cn1ccc(C(=O)NCc2ccc(N3CCCCC3)nc2)cc1=O`, the INHIBITION was determined as 46.2%.
For the molecule `Cc1cc(CN2CCC(N(C)Cc3nnc(C4CC4)n3C)C2)on1` (stereo not given), the INHIBITION is 19.2%.
`O=C(Nc1nccs1)NC1CCN(Cc2ccccc2)CC1`: the INHIBITION is listed as 15%.
Regarding `COCc1nc(CN2CCOC(CNc3cccnn3)C2)cs1` (stereo not given), the INHIBITION is on record as 14.1%.
As to `Cc1csc(CCNC(=O)N2CCC(n3cccc3)CC2)n1`, the INHIBITION is reported as -6.04%.
The same measure for `Cc1ncsc1CN1CC[C@H]2OCC[C@@]2(C(=O)NC2CC2)C1`: -45.5%.
Take `Cc1nc(Cc2ccc(F)cc2)cc(C2COCCN2)n1` (stereo not given): the INHIBITION stood at 35.305%.
The same measure for `CS(=O)(=O)N1CC[C@H]2[C@H](C[C@@H](Cn3cncn3)N2CC2CC2)C1`: -28.2%.
For `Cc1nn(-c2ccccc2)nc1C(=O)NCC(c1ccco1)N(C)C` (stereo not given), the INHIBITION was 8.48%.
Take `CCCc1nnsc1C(=O)NCC(O)c1ccoc1` (stereo not given): the INHIBITION was found to be 15.5%.
`CNc1cncc(C2CCCN2C(=O)c2ccc3c(c2)OCCO3)n1` (stereo not given): the INHIBITION is recorded as 30.8%.
The same measure for `Cc1c(-c2cnn(C)c2)nc(N)c(C#N)c1-c1ccc(CO)o1`: 88%.
Turning to `Cn1ccnc(Sc2ccccc2)c1=O`, the INHIBITION was -4.13%.
`COc1ccc(F)c(CN2CCCC3(CCN(S(C)(=O)=O)C3)C2)c1` (stereo not given): the INHIBITION was 47%.
Take `CC(C)(C)C(CCO)NC(=O)Nc1ccncc1` (stereo not given): the INHIBITION worked out at 60.2%.
For `CC(CCc1ccccc1)NC(=O)CN1CCOCC1` (stereo not given), the INHIBITION is 20.8%.
